Measurements as given in the supplement of paper PMC4723716.
Values joined by “and” are separate entries in the source; they are usually repeats but may differ in a detail not shown here. Equal values may be shown once. ± gives the uncertainty stated by the source. Whole data set: some 9,900 compounds, median “viability index relative to DMSO control” near 1, cut for the lowest 2% near 0.85. The entries come from a sample that favours the lowest values as a whole.

Tested on: Plasmodium falciparum NF54 stage V gametocytes
Assay: viability index relative to DMSO control (fraction); higher = less gametocyte killing
Conditions: 2.5 µM, incubation time: 72 h
Description: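 Broad DOS informer set and blood-stage-active DOS compounds screened in duplicate at 2.5 µM against P. falciparum NF54 stage V gametocytes with the serum-free one-step SaLSSA (1536-well): 72 h at 37 °C under low oxygen, then saponin lysis and MitoTracker Red CMXRos staining, with high-content imaging. Viability index = viable-object count divided by the plate mean of DMSO wells (0 = killed, about 1 = inactive).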

[1] = library set: Broad Institute DOS

Row | SMILES | viability index [1] | viability index (library set: Broad Institute Blood Stage)
1 | O=C(c1ccccn1)N1CC2(C1)[C@@H](c1ccccc1)[C@@H](CO)N2C(=O)C1CCCCC1 | 1.041 ± 0.0089 | –
2 | Cc1ccc(S(=O)(=O)N[C@H]2CC[C@@H](CC(=O)NCc3ccncn3)O[C@@H]2CO)cc1 | 1.01 ± 0.11 | –
3 | C[C@@H]1CN([C@H](C)CO)C(=O)c2cc(C#Cc3ccccc3)cnc2O[C@H]1CN(C)C(=O)c1ccccc1 | 0.965 ± 0.019 | –
4 | CO[C@@H]1CN(C)C(=O)c2cc(NS(=O)(=O)CC(F)(F)F)ccc2OC[C@H](C)NC[C@@H]1C | 1.05 ± 0.059 | –
5 | Fc1cccc(-c2ccc([C@H]3[C@H]4CNC[C@@H]3N4CC3CCOCC3)cc2)c1 | 1.02 ± 0.0019 | –
6 | COc1ccc(cc1)S(=O)(=O)N1C[C@@]2(C1)CN([C@@H](CO)c1c2c2ccc(OC)cc2n1C)C(=O)CN(C)C | 0.95 ± 0.059 | –
7 | NCC[C@H]1CC[C@H](NS(=O)(=O)c2ccc(Cl)cc2)[C@H](CO)O1 | 0.803 and 1.11 | –
8 | Cc1ccc(S(=O)(=O)Nc2ccc3c(c2)C(=O)N([C@@H](C)CO)C[C@@H](C)[C@@H](CN(C)Cc2ccc(C(F)(F)F)cc2)O3)cc1 | 1.04 ± 0.07 | –
9 | Cc1noc(C)c1NC(=O)N(C)C[C@@H]1OCc2cnnn2CCCC(=O)N([C@H](C)CO)C[C@@H]1C | 1.09 ± 0.08 | –
10 | C[C@@H]1CN([C@@H](C)CO)C(=O)c2ccccc2-c2ccccc2CO[C@@H]1CN(C)C(=O)Nc1ccc(-c2ccccc2)cc1 | 0.977 ± 0.016 | –
11 | CO[C@@H]1CN(C)C(=O)c2cc(NC(=O)Nc3cc(F)ccc3F)ccc2OC[C@H](C)NC[C@H]1C | 1.022 ± 0.01 | –
12 | NCC[C@@H]1CC[C@@H](NS(=O)(=O)c2ccc(Cl)cc2)[C@@H](CO)O1 | 1.02 and 1.13 | –
13 | COc1ccc(S(=O)(=O)N(C)C[C@@H]2OCc3ccccc3-c3c(n(C)c4ccccc34)C(=O)N([C@@H](C)CO)C[C@@H]2C)cc1 | – | 0.936 ± 0.044
14 | C[C@@H]1CN([C@@H](C)CO)C(=O)c2cc(NC(=O)C3CCCCC3)ccc2O[C@@H](C)CCCCO[C@@H]1CN(C)C(=O)CCC(F)(F)F | 1.05 ± 0.025 | –
15 | Cc1noc(C)c1S(=O)(=O)N(C)C[C@@H]1OCCCC[C@H](C)Oc2ccc(NC(=O)CCC(F)(F)F)cc2C(=O)N([C@@H](C)CO)C[C@H]1C | 1.03 ± 0.09 | –
16 | COc1cccc(C#Cc2ccc([C@@H]3[C@H](C#N)N(C(=O)c4ccccn4)[C@H]3CO)cc2)c1 | 0.929 ± 0.051 | –
17 | CC(C)C#Cc1ccc([C@@H]2[C@@H](CO)N(C(=O)c3cccc(F)c3)[C@H]2C#N)cc1 | 1.17 ± 0.073 | –
18 | N#C[C@H]1[C@@H](c2ccccc2C2=CCCC2)[C@H](CO)N1C(=O)Cc1ccncc1 | 1.07 ± 0.13 | –

Row | SMILES | viability index [1] | viability index (library set: Broad Institute Blood Stage)
19 | COc1ccc(-c2ccc([C@H]3[C@@H]4CN(S(=O)(=O)c5ccccc5C)C[C@H]3N4)cc2)cc1 | 0.916 ± 0.068 | –
20 | CCC(=O)N1[C@@H](CO)[C@@H]2c3ccccc3N(C(=O)Nc3ccc(Cl)cc3)C[C@@H]21 | 1.1 ± 0.044 | –
21 | C[C@@H](NC(=O)C[C@H]1C=C[C@@H](NS(=O)(=O)c2cccc(F)c2)[C@H](CO)O1)c1ccccc1 | 1.17 ± 0.04 | –
22 | COc1ccc2c3c([C@H](CO)N(Cc4ccccc4Cl)C[C@]33CN(C3)C(=O)CN(C)C)n(C)c2c1 | 0.782 ± 0.042 | –
23 | C[C@H]1CCCCO[C@H](CN(C)C(=O)Nc2ccc(C(F)(F)F)cc2)[C@@H](C)CN([C@@H](C)CO)C(=O)c2cc(NS(=O)(=O)c3cn(C)cn3)ccc2O1 | 1.01 ± 0.013 | –
24 | O=C(C1CCOCC1)N1C[C@@H]2[C@H](c3ccccc31)[C@@H](CO)N2C(=O)Cc1ccccn1 | 1.06 ± 0.053 | –
25 | C[C@H]1CN([C@@H](C)CO)C(=O)CCCn2nncc2CO[C@@H]1CN(C)Cc1ccccc1C(=O)O | 1.04 ± 0.031 | –
26 | N#C[C@H]1[C@@H](c2ccc(-c3cccnc3)cc2)[C@@H](CO)N1C(=O)C1CCOCC1 | 1.07 ± 0.031 | –
27 | C[C@H](CO)N1C[C@H](C)[C@@H](CN(C)Cc2cccc(C(=O)Nc3ccccc3N)c2)OCc2ccccc2-c2c(n(C)c3ccccc23)C1=O | 0.887 ± 0.053 | –
28 | COc1ccc2c3c([nH]c2c1)[C@H](CO)N(Cc1ccc(Cl)cc1)C[C@]31CCN(Cc2nccs2)CC1 | 0.884 ± 0.047 | –
29 | Cc1ccc(CN2CC(=O)N3[C@H](CO)[C@@H](c4ccc(-c5ccccc5F)cc4)[C@H]3C2)cc1 | 1.05 ± 0.062 | –
30 | Cc1ccc(S(=O)(=O)N(C)C[C@H]2Oc3cc(C#CC4CCCC4)ccc3S(=O)(=O)N([C@H](C)CO)C[C@@H]2C)cc1 | 0.676 ± 0.26 | –
31 | COc1cccc(S(=O)(=O)N(C)C[C@H]2Oc3cc(Br)ccc3S(=O)(=O)N([C@@H](C)CO)C[C@H]2C)c1 | 0.978 ± 0.026 | –
32 | COc1cccc(C#Cc2ccc([C@H]3[C@H](CO)N4C(=O)CN(C(=O)Cc5cccnc5)C[C@@H]34)cc2)c1 | 0.945 ± 0.048 | –
33 | C[C@H](CO)N1C[C@H](C)[C@@H](CN(C)C(=O)Nc2ccc(C(F)(F)F)cc2)Oc2ccc(NS(=O)(=O)c3ccc(Cl)cc3)cc2CC1=O | 0.917 ± 0.088 | –
34 | CC[C@H]1C/C=C/C[C@@H](C)Oc2ccccc2C(=O)N(C)[C@H](C)C(=O)N1.CC[C@H]1C/C=C\C[C@@H](C)Oc2ccccc2C(=O)N(C)[C@H](C)C(=O)N1 | 1.04 ± 0.086 | –
35 | COc1ccc2c3c([nH]c2c1)[C@H](CO)N(C[C@]31CCN(CC1)C(=O)Nc1ccccc1)S(C)(=O)=O | 0.121 ± 0.0032 | –
36 | OC[C@@H]1[C@@H](c2ccc(-c3cccnc3)cc2)[C@@H]2CN(Cc3ccccn3)CCCCN12 | 0.737 ± 0.12 | –
